Reference: PubChem BioAssay (NCATS)
Values joined by “and” are separate entries in the source; they are usually repeats but may differ in a detail not shown here. Equal entries are not always repeated. Results filed as inconclusive are left out. Values without a mark were called inactive. Active and inactive are the calls of the source. The call rests on the fitted dose curve; in most records, active means well fitted inhibition curve with a large enough effect; inconclusive means small, poorly fitted or top-dose-only effect; inactive means flat fitted curve, though single readings scatter.

Test: Primary qHTS for inhibitors of nuclear receptor binding SET domain protein 2 (NSD2) in an isogenic RCH-ACV NSD2 p.E1099K mutant (9B) (AID 1645876); further: nearly all actives have a fitted effect of over 70% in size
Settings: RCH-ACV (leukaemia line) NSD2 E1099K (9B) viability, CellTiter-Glo, 72 h; series mostly up to 44.9 µM; activity change, negative = viability loss: at the top concentration
On the % scale 0 is the no-effect control and ±100 the full control effect; potency means the concentration at half of the fitted maximal effect.

Which Potency does the source give for Clc1ccc(C(Cn2ccnc2)OCc2ccc(Sc3ccccc3)cc2)c(Cl)c1 (stereo not given) here?
The Potency was 18.6 µM (active).

Which “outcome” value does the source give for CC(C)c1ccc2oc3nc(N)c(C(=O)O)cc3c(=O)c2c1 here?
The value was “inactive”.

For Cc1cccc(CN2CCN(C(c3ccccc3)c3ccc(Cl)cc3)CC2)c1 (stereo not given), which “activity change, negative = viability loss” value is on record?
Its value is -25.4%.

With O=C(O)c1cn(-c2ccc(F)cc2)c2cc(N3CCNCC3)c(F)cc2c1=O as the molecule, how does the Potency read?
Its Potency is “inactive”.

With CC1Cc2ccccc2N1NC(=O)c1ccc(Cl)c(S(N)(=O)=O)c1 (stereo not given) as the molecule, how does the Potency read?
The Potency was “inactive”.

Which Potency does the source give for O=C(O)c1cc(=O)c2c(OCC(O)COc3cccc4oc(C(=O)O)cc(=O)c34)cccc2o1 here?
Its Potency is “inactive”.

For COCCCN1CCC(NC(=O)c2cc(Cl)c(N)c3c2OCC3)CC1, which “activity change, negative = viability loss” value is on record?
The value was 6.06%.

With Cc1cc(=O)c2c(O)c3c(O)cc(=O)c4c3c3c(cc(O)c1c23)C(C)(C)C=4O as the molecule, how does the “activity change, negative = viability loss” value read?
Its value is -16.1% [at 17.3 µM].

With CC1=C(C)C(=O)C(C(CCCCCC(=O)O)c2ccccc2)=C(C)C1=O (stereo not given) as the molecule, how does the “activity change, negative = viability loss” value read?
Its value is 6.07%.

For CC(S)C(=O)NCC(=O)O (stereo not given), which Potency is on record?
The Potency was “inactive”.

With O=C(NC(Cc1cc(=O)[nH]c2ccccc12)C(=O)O)c1ccc(Cl)cc1 (stereo not given) as the molecule, how does the Potency read?
Its Potency is “inactive”.

For CC1=C(C(=O)O)N2C(=O)[C@@H](NC(=O)[C@H](N)C3=CCC=CC3)[C@H]2SC1, which “activity change, negative = viability loss” value is on record?
The value was -43.6%.

For C[Se]CCC(N)C(=O)O (stereo not given), which “activity change, negative = viability loss” value is on record?
Its value is 7.43% [at 91.9 µM].

With O=C(O)CCNC(=O)c1ccc(N=Nc2ccc(O)c(C(=O)O)c2)cc1 as the molecule, how does the Potency read?
The Potency was “inactive”.

For CC[C@]1(O)C[C@H]2CN(CCc3c([nH]c4ccccc34)[C@@](C(=O)OC)(c3cc4c(cc3OC)N(C=O)[C@H]3[C@@](O)(C(=O)OC)[C@H](OC(C)=O)[C@]5(CC)C=CCN6CC[C@]43[C@@H]65)C2)C1, which Potency is on record?
The Potency was 7.5 nM (active) and 59 nM (active).
